The results in this text go back to PubChem BioAssay AID488890 (Southern Research Specialized Biocontainment Screening …, 2010).

Out of some 320,000 compounds screened, about 1,300 (0.41%) were called active. About 3% were inconclusive and are not listed. How the calls were made is not given here. Not all results are given here. Entries with a potency or affinity are not part of this list.

The nature of this assay: growth inhibition of non-replicating M. tuberculosis (AID 488890).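 Further: plate controls were DMSO cells for no effect and high antibiotic wells for full effect.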 The conditions noted are these: Mycobacterium tuberculosis non-replicating, at 25 µM, stronger effect = higher value.
On to `CN(Cc1ccccc1)C(=O)COC(=O)c1cc(=O)c2ccccc2o1`, for which the inhibition was -3.1%. For the molecule `COc1ccccc1C(=O)Nc1nc2cc3c(cc2s1)OCO3`, the inhibition was -15.7%. The value for `O=C(Nc1cc(F)ccc1F)c1ccc(-n2cncn2)c([N+](=O)[O-])c1` was 3.94%. On to `COc1ccc(NC(=O)C2CC(=O)n3ncnc3N2)cc1` (configuration not stated), for which the inhibition was -0.6%. The result for `COc1cc(-c2nc(-c3ccccc3)c(-c3cccs3)[nH]2)cc(OC)c1OC` reads -1.14%; that for `Cc1ccc(C(=O)NC(C)c2ccc(S(N)(=O)=O)cc2)s1` (configuration not stated), -0.6%; that for `CC(=O)Nc1ccc(NC(=O)CSc2nnc(CC(C)O)n2-c2ccccc2)cc1` (configuration not stated), -7.33%. The result for `O=C(CN1CCN(S(=O)(=O)c2ccc(F)cc2)CC1)Nc1ccc(Cl)cn1` reads 37.8%; that for `FC(F)(F)c1cccc(Cc2noc(CN3CCCC(CN4CCCC4)C3)n2)c1` (configuration not stated), 51%. With `Cc1cccn2c(CNC3CCCc4ccccc43)c(C(=O)N3CCOCC3)nc12` (configuration not stated), the inhibition is 21.9%.

With `CCn1c(C)nc2cc(S(N)(=O)=O)ccc21`, the inhibition is -15.1%. The value for `CC(C)c1onc(C(=O)NCc2ccccc2)c1[N+](=O)[O-]` was 44.9%; that for `Cc1cc(C)n(-c2nc3ccccc3nc2N2CCC(C)CC2)n1` was 34%; that for `Cc1cc(Cl)nc(-n2nc(C)cc2C)n1` was 27.1%.

Consider `CCCc1nc(C)cc(N2CCN(c3ccccc3)CC2)n1`, for which the inhibition was -3.49%. With `Cc1cc(N2CCN(c3ccccc3)CC2)nc(N)n1`, the inhibition is -1.71%. In the case of `COc1ccccc1OCc1ccc(C(=O)NCC2CCCO2)cc1` (configuration not stated), the inhibition worked out at 1.26%. The result for `Cc1cccc(N2CCN(C(=O)c3ccc(CS(=O)Cc4cccc(Cl)c4)o3)CC2)c1C` (configuration not stated) reads 28.5%. The value for `Cn1nc(C(=O)NCCN2CCOCC2)c2ccccc2c1=O` was -5.46%; that for `CC(=O)n1cc(C=C2C(=O)NC(=O)NC2=O)c2ccccc21` was 0%; that for `CC(=O)O/C(=C\c1cn(C(C)=O)c2ccccc12)C(=O)O` was -6.32%.

With `Cc1ccc2c(c1)N(C)/C(=C/c1cccc[n+]1CCO)S2`, the inhibition is 6.55%. `O=C(O)Cc1ccc(NS(=O)(=O)c2c(Cl)cccc2Cl)cc1`: the inhibition is -11.9%. For the molecule `CCNc1nc(N2CCCC2)nc(N2CCCC2)n1`, the inhibition is 75.5%. The value for `CC(C)(C)Nc1nc(N2CCCC2)nc(N2CCCC2)n1` was 59.5%; that for `CCOC(=O)[C@@H]1[C@H]2COc3cc(OC)ccc3[C@H]2N2C(=O)N(c3cccc(Cl)c3)C(=O)[C@]12C` was 1.05%.

As for `COc1cc2[nH]c(=O)c(C(=O)NCCCN3CCOCC3)c(O)c2cc1OC`, the inhibition turned out to be 1.72%. As for `O=C(NCCCN1CCOCC1)c1c(O)c2ccccc2[nH]c1=O`, the inhibition was -0.01%.

As to `CCc1ccc(C(=O)Nc2cc3c(cc2Cl)OCCCO3)cc1`, the inhibition is 42%. The value for `O=C(O)C1CCN(C(=O)CCN2C(=O)S/C(=C\c3ccccc3)C2=O)CC1` was 1.98%; that for `CCCCn1c(=O)c(CCC(=O)OCC(=O)Nc2cc(Cl)ccc2OC)nc2ccccc21` was -2.09%; that for `COC(=O)[C@H](CCSC)NC(=O)NCCc1ccc(F)cc1` was -16.4%. As for `CCCCCn1c(=O)c2ccccc2n2c(=S)[nH]nc12`, the inhibition was -0.64%. Take `CCCCn1c(=O)c2ccccc2n2c(=S)[nH]nc12`: the inhibition is -11.3%.

Turning to `COc1ccc(Sc2ncnc3onc(C)c23)cc1`, the inhibition stood at 58.2%. The value for `Cc1ccc(Sc2ncnc3onc(C)c23)cc1` was 72.5%.

For `COC(=O)c1ccccc1Sc1snnc1C`, the inhibition was -5.51%. Regarding `Cc1ccccc1Sc1ncnc2onc(C)c12`, the inhibition was found to be 5.13%. The value for `CN(C)S(=O)(=O)c1ccc(NC(=O)COC(=O)C2CC3CCCC(C2)C3=O)cc1` (configuration not stated) was 14.8%; that for `COc1ccc(-n2c(O)c(C=NCCCn3ccnc3)c(=O)[nH]c2=O)cc1` was -3.58%; that for `Cc1cc(NC(=O)CN2CCN(c3ccccc3O)CC2)no1` was 3.86%. Consider `CCCCn1c(=O)c(C=Nc2cc([N+](=O)[O-])ccc2OC)c(O)n(CCCCl)c1=O`, for which the inhibition worked out at 64%.

With `CCCCN1CC(C(=O)NC2CCCCC2)CC1=O` (configuration not stated), the inhibition was -9.76%.

`CCOc1ccc2oc(C(=O)OCC(=O)NCc3ccc(OC)cc3)c(C)c2c1`: the inhibition is 26.4%. In the case of `Cc1nn(C2CCS(=O)(=O)C2)c(Cl)c1/C=C/C(=O)OCC(=O)Nc1ccc2c(c1)OCO2` (configuration not stated), the inhibition worked out at 3.18%. The value for `O=C(c1cnn2c(C(F)(F)F)cc(-c3ccccc3)nc12)N1CCCCC1c1cccnc1` (configuration not stated) was 22.6%; that for `Nc1ccc(-c2nc3ncccc3o2)c(O)c1` was 8.78%; that for `O=C1OC(Oc2ccccc2)(c2ccccc2)c2ccccc21` (configuration not stated) was -1.31%. The result for `COc1ccccc1COCC(O)CNCCc1ccc(C(F)(F)F)cc1` (configuration not stated) reads 67.5%; that for `OC(CNCc1ccccc1F)COc1cccc2ccccc12` (configuration not stated), 29.3%. Turning to `OC(CNCCc1ccccc1)COc1ccc(OCC(O)CNCCc2ccccc2)cc1` (configuration not stated), the inhibition was found to be 59.6%. The value for `COc1ccc(CCNCC(O)COc2cccc(Br)c2)cc1` (configuration not stated) was 45.7%; that for `O=c1c2ccccc2nc(/C=C/c2ccc(F)cc2)n1-c1ccccn1` was -7.61%. The result for `Cc1ccnc(NC(=O)c2ccccc2NC(=O)c2ccccc2)c1` reads 7.95%; that for `OCCCn1c(CCNc2nc(-c3ccc(F)cc3)cs2)nc2cc(C(F)(F)F)ccc21`, 26.8%. The value for `c1ccc2cc(OCCOCCOc3ccc4ccccc4c3)ccc2c1` was -3.69%; that for `CN(C)CCOc1ccc2ccccc2c1` was -16.7%.

Consider `COC(C(=O)Nc1ccc(S(=O)(=O)Nc2ccc(F)cc2)cc1)c1ccccc1` (configuration not stated), for which the inhibition stood at 30.9%.

Take `CCOc1ccc(C(C(=O)NCC2CCCO2)N(C(=O)c2snc(C(N)=O)c2N)c2cccc(F)c2)cc1` (configuration not stated): the inhibition came out at 3.71%. With `O=C(NCCCNC(=O)c1cnccn1)c1ccc(Cl)c(Cl)c1`, the inhibition was -0.84%. As to `COc1ccc(CC(=O)NNC(=O)COc2ccc(Br)cc2C)cc1OC`, the inhibition was -13.1%.

For `COc1ccc(CC(=O)NNC(=O)c2cnccn2)cc1`, the inhibition was -6.37%. For the molecule `Cc1cc(Cl)ccc1OCC(=O)NNC(=O)c1cccnc1`, the inhibition was -9.52%. The value for `O=C(NCCNC(=O)c1cnccn1)c1ccc(Cl)c(Cl)c1` was 5.99%; that for `Cc1ccc(C(=O)NNC(=O)COc2ccc(Cl)cc2C)o1` was -11.3%. Regarding `COc1ccccc1OCC(=O)NNC(=O)c1cnccn1`, the inhibition was found to be 3.6%. As for `CCc1ccc(OCC(=O)NCCN(C)C)c(Br)c1`, the inhibition was found to be 5.23%. The result for `Cn1nc(C(=O)N2CCOCC2)c2ccccc2c1=O` reads -8.35%. In the case of `O=C(COc1ccccc1-c1ccccc1)c1ccccc1`, the inhibition turned out to be 50.1%.

As to `COc1cc([C@@H]2CC=C(C(=O)O)[C@H](c3ccccc3)N2S(=O)(=O)c2ccc(C)cc2)cc(OC)c1OC`, the inhibition amounted to 12.5%. In the case of `CCN(CC)C(=O)[C@H]1CC(CC(=O)NCCCOC)C(=O)N2CCc3c([nH]c4ccccc34)[C@]12C` (some centres not stated), the inhibition was -1.9%. With `CC(=O)N1CCN(c2ccccc2NC(=O)COc2cc(C)ccc2C(C)C)CC1`, the inhibition came out at 34.3%. The result for `CCOc1ccc(NC(=O)CCCN2C(=O)C(c3ccccc3)Oc3cccnc32)cc1` (configuration not stated) reads 3.12%; that for `CC1(C)CC(=O)c2c(Cc3ccccc3)noc2C1`, 3.41%; that for `CCN(CC)CCn1c2c(c(SCC(=O)NCc3ccccc3)nc1=O)CCC2`, 8.95%.

As for `Cc1ccc(S(=O)(=O)NCC(=O)NCC(=O)N(C)Cc2ccc3ccccc3c2)cc1C`, the inhibition amounted to 31.9%. In the case of `O=C(COc1ccc(Cl)cc1Br)Nc1ccncc1`, the inhibition amounted to 69.3%.

As to `CCc1ccc(OCC(=O)NC(=S)Nc2ccc(F)cc2)c(Br)c1`, the inhibition was found to be 9.95%. `Cc1cc(Br)ccc1OCC(=O)NNC(=O)CCc1ccccc1`: the inhibition came to 29%.

For `Cc1cc(Br)ccc1OCC(=O)NNC(=O)Cc1ccccc1`, the inhibition is -15.6%. For `CCCc1nc2oc3c(NCCOCCO)ncnc3c2c2c1COC(C)(C)C2`, the inhibition was -8.1%. The value for `CCCN(CC(=O)Nc1ccc(F)c(F)c1F)CC(=O)Nc1c(C)n(C)n(-c2ccccc2)c1=O` was 37.8%; that for `COc1ccccc1-n1nnnc1SCC(=O)NC1CCCCC1` was 2.38%; that for `Cc1[nH]c(C)c(S(=O)(=O)Nc2cccc(Cl)c2C)c1C(=O)N1CCCC1` was 6.67%.

For `Cc1ccsc1/C=N/NC(=O)CN1CCN(Cc2ccccc2)CC1`, the inhibition is -0.88%. With `O=C(NCC1CCCO1)NC12CC3CC(CC(C3)C1)C2` (configuration not stated), the inhibition is -2.4%.

Consider `Cc1ccccc1OCC(=O)N/N=C/C=C/c1ccccc1`, for which the inhibition was -6.11%.

Take `O=C(COc1ccccc1[N+](=O)[O-])N/N=C/C=C/c1ccco1`: the inhibition turned out to be 12.5%. On to `COc1ccc(C(=O)NCC(=O)N/N=C/c2ccc(C)o2)cc1OC`, for which the inhibition was determined as 24.5%. The result for `Cc1cc(C)cc(OCC(=O)N/N=C/c2ccco2)c1` reads 9.16%; that for `COC(=O)N/N=C/c1ccc([N+](=O)[O-])o1`, 70.7%. For `CCOC(=O)N/N=C\c1ccc([N+](=O)[O-])o1`, the inhibition amounted to 59.1%. The result for `CCCCCC(=O)N/N=C/c1ccc([N+](=O)[O-])o1` reads 73.3%.

In the case of `COc1ccc(C(=O)NCC(=O)N/N=C/c2ccco2)cc1OC`, the inhibition is -11.6%. The result for `COc1ccc(CN2CCNC(=O)C2CC(=O)N(C)Cc2nccn2C)cc1OC` (configuration not stated) reads -4.39%.

For the molecule `NS(=O)(=O)c1ccc(CNC(=O)c2ccc3c(c2)OCO3)cc1`, the inhibition is -8.29%. The value for `CC1CCC2C(=O)N(c3cccc(C(=O)Nc4ccc(F)cc4)c3)C(=O)C2C1` (configuration not stated) was 0.0133%; that for `Cc1cc(C)c[n+](CC(=O)c2ccc(C)c([N+](=O)[O-])c2)c1` was 11.3%. Consider `COc1ccc(Cl)cc1NC(=O)CN(C)C(=O)/C=C/c1ccco1`, for which the inhibition was found to be 25.2%. The value for `CCc1nc2ccccc2n1CC(=O)N1CCN(S(=O)(=O)c2cccc(C(F)(F)F)c2)CC1` was 11.4%; that for `Cc1ccc(NC(=O)C2CCN(C(=O)c3ccc(Cl)cc3)CC2)nc1` was 11.3%.

On to `C/C(=N\Nc1ccc(Cl)cc1)c1ccncc1`, for which the inhibition worked out at 31.7%. As for `CCCC(=O)Nc1ccc(C(=O)N/N=C/c2ccc([N+](=O)[O-])o2)cc1`, the inhibition was 77.6%. Regarding `Cc1ccc(OCC(=O)N/N=C/c2ccco2)cc1`, the inhibition came to 36.5%.

For `Cc1ccccc1OCC(=O)N/N=C/c1ccc([N+](=O)[O-])o1`, the inhibition turned out to be 78.1%. The result for `CCCOc1ccc(CCC(=O)N/N=C/c2ccncc2)cc1` reads 25.7%; that for `Cc1ccc(NC(=O)CCC(=O)N/N=C/c2ccc([N+](=O)[O-])o2)cc1C`, 8.35%. For `CCCOc1ccc(CCC(=O)N/N=C/c2ccco2)cc1`, the inhibition is 64.4%. For `O=S(=O)(Nc1ccc(Nc2ccccc2)cc1)c1ccc(F)cc1`, the inhibition was 45.8%. For `O=C(COC(=O)c1ccc2ncsc2c1)NCc1ccccc1Cl`, the inhibition was 19.4%. Consider `CC(=O)Nc1ccc(S(=O)(=O)N2CCSC2C(=O)O)cc1` (configuration not stated), for which the inhibition came out at 1.73%. The result for `CCN(CC)S(=O)(=O)c1ccc(Oc2ccccc2)cc1` reads 30.3%.

As a reminder, the inhibition is the change of the read-out against control, counted positive when it falls.
